# Tests used:
# [1] = target: T1, Serine/threonine-protein kinase Sgk2 (Homo sapiens) (UniProt Q9HBY8); conditions: at 1 µM
# T1 sequence (whole entry): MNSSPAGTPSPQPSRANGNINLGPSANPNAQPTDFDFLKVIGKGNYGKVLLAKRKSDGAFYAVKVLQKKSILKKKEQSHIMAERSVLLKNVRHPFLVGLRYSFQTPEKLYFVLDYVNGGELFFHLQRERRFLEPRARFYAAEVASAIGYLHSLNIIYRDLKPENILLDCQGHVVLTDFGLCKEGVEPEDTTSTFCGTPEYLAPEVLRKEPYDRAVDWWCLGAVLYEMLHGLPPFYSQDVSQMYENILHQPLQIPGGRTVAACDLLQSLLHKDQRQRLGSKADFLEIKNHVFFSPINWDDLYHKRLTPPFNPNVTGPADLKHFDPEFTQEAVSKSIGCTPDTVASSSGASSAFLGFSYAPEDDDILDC
# [2] = target: T1, Serine/threonine-protein kinase Sgk2 (Homo sapiens); conditions: at 10 µM
# [3] = target: T2, Serine/threonine-protein kinase Sgk3 (Homo sapiens) (UniProt Q96BR1); conditions: at 10 µM
# T2 sequence (whole entry): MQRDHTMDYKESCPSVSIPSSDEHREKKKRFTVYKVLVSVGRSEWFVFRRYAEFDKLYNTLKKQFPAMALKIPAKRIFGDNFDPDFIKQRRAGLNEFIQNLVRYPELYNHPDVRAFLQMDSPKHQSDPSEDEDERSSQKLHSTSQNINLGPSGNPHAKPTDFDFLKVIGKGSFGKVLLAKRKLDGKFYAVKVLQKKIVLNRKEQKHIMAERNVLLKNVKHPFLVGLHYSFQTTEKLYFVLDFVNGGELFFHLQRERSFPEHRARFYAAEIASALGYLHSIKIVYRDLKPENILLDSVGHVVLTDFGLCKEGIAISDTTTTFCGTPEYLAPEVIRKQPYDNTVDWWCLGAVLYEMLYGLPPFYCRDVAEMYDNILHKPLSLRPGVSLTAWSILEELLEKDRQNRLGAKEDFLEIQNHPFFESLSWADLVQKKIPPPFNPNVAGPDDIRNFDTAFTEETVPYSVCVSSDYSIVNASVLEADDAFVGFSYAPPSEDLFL
# [4] = target: Serine/threonine-protein kinase SIK1 (Homo sapiens) (UniProt P57059); conditions: at 1 µM
# [5] = target: Serine/threonine-protein kinase SIK1 (Homo sapiens) (UniProt P57059); conditions: at 10 µM
# [6] = target: Serine/threonine-protein kinase PLK2 (Homo sapiens) (UniProt Q9NYY3); conditions: at 1 µM
# [7] = target: Serine/threonine-protein kinase PLK2 (Homo sapiens) (UniProt Q9NYY3); conditions: at 10 µM
# [8] = target: Tyrosine-protein kinase SYK (Homo sapiens) (UniProt P43405); conditions: at 10 µM
# [9] = target: T3, Mitogen-activated protein kinase kinase kinase 7 (Homo sapiens) (UniProt O43318); conditions: at 1 µM
# T3 sequence (whole entry): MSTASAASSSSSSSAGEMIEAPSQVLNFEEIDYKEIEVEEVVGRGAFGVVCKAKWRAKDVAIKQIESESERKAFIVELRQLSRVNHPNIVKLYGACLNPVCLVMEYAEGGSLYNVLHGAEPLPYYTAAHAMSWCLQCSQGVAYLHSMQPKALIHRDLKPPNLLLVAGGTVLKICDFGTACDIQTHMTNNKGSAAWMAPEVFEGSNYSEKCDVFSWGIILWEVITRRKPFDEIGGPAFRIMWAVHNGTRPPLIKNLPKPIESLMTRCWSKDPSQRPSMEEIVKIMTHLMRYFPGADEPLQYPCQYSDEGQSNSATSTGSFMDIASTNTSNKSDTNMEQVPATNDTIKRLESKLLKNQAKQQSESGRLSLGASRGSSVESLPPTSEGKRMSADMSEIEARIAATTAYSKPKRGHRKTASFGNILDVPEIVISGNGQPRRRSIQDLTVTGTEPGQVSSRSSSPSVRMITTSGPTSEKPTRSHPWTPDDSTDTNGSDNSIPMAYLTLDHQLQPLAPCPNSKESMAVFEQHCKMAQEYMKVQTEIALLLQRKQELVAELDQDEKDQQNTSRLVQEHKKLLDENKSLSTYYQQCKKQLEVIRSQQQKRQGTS
# [10] = target: T3, Mitogen-activated protein kinase kinase kinase 7 (Homo sapiens); conditions: at 10 µM
# [11] = target: T2, Serine/threonine-protein kinase Sgk3 (Homo sapiens); conditions: at 1 µM
# [12] = target: SRSF protein kinase 1 (Homo sapiens) (UniProt Q96SB4); conditions: at 10 µM
# [13] = target: Serine/threonine-protein kinase 33 (Homo sapiens) (UniProt Q9BYT3); conditions: at 10 µM
# [14] = target: T4, Serine/threonine-protein kinase TAO1 (Homo sapiens) (UniProt Q7L7X3); conditions: at 1 µM
# T4 sequence (whole entry): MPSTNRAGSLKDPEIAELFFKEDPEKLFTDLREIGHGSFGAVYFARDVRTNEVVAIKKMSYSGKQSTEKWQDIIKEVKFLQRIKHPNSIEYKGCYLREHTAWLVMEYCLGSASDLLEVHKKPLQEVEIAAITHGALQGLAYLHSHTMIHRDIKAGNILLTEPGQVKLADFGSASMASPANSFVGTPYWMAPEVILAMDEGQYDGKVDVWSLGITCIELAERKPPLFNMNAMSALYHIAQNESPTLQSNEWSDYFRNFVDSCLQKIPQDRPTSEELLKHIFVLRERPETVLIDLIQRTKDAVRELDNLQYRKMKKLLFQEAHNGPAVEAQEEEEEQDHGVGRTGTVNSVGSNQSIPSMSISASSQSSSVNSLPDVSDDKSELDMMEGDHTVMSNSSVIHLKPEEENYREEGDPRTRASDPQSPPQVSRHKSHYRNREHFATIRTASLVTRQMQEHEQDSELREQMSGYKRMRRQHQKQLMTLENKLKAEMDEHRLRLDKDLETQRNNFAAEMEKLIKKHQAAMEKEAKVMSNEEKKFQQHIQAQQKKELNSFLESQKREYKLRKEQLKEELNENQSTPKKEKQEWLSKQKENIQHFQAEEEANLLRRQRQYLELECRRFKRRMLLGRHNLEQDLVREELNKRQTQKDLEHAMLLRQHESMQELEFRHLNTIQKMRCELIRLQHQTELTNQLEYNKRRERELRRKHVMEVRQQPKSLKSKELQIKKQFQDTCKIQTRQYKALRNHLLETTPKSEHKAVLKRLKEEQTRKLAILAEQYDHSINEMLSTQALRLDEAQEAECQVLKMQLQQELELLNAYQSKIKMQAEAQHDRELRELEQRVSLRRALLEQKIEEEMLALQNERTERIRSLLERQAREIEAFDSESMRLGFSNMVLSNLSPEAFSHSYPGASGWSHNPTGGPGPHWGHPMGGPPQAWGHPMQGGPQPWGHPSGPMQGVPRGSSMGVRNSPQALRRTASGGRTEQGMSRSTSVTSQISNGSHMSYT
# [15] = target: T4, Serine/threonine-protein kinase TAO1 (Homo sapiens); conditions: at 10 µM
# [16] = target: SRSF protein kinase 1 (Homo sapiens) (UniProt Q96SB4); conditions: at 1 µM
# [17] = target: SRSF protein kinase 2 (Homo sapiens) (UniProt P78362); conditions: at 1 µM
# [18] = target: Serine/threonine-protein kinase 33 (Homo sapiens) (UniProt Q9BYT3); conditions: at 1 µM
# [19] = target: Tyrosine-protein kinase SYK (Homo sapiens) (UniProt P43405); conditions: at 1 µM
# [20] = target: SRSF protein kinase 2 (Homo sapiens) (UniProt P78362); conditions: at 10 µM
# Sequence of Serine/threonine-protein kinase 33 (Homo sapiens) (Q9BYT3 whole entry, looked up): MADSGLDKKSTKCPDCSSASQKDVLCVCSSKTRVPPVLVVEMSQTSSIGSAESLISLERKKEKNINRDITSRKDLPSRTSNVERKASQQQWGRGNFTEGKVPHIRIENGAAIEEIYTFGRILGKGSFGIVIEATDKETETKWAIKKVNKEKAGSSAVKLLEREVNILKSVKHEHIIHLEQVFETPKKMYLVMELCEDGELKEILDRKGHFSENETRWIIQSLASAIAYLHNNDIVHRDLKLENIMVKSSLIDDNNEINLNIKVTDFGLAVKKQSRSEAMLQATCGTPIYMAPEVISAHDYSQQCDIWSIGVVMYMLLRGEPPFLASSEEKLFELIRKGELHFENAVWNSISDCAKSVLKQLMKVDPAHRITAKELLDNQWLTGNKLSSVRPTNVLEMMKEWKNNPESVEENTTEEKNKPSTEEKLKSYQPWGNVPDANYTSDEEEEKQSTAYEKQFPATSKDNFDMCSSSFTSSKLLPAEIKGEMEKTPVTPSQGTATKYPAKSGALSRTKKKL
# Sequence of Serine/threonine-protein kinase PLK2 (Homo sapiens) (Q9NYY3 whole entry, looked up): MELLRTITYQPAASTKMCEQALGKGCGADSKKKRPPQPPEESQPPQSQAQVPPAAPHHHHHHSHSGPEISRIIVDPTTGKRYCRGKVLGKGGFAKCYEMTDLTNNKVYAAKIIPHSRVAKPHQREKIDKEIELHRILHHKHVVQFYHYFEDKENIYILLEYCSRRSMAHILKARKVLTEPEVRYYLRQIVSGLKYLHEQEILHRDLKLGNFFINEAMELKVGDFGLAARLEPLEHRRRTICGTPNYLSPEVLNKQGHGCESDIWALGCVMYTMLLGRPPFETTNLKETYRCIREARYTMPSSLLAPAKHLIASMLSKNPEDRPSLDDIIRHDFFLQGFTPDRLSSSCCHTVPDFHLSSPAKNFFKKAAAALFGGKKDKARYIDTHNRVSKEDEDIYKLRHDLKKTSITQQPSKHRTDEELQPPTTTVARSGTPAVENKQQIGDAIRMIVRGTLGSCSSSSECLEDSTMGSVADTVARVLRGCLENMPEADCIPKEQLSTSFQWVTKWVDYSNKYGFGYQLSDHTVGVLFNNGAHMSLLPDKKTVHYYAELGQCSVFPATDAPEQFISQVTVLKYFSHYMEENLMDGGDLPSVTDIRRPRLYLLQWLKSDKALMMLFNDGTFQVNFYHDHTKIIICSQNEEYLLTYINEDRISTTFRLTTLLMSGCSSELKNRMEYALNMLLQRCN
# Sequence of SRSF protein kinase 1 (Homo sapiens) (Q96SB4 whole entry): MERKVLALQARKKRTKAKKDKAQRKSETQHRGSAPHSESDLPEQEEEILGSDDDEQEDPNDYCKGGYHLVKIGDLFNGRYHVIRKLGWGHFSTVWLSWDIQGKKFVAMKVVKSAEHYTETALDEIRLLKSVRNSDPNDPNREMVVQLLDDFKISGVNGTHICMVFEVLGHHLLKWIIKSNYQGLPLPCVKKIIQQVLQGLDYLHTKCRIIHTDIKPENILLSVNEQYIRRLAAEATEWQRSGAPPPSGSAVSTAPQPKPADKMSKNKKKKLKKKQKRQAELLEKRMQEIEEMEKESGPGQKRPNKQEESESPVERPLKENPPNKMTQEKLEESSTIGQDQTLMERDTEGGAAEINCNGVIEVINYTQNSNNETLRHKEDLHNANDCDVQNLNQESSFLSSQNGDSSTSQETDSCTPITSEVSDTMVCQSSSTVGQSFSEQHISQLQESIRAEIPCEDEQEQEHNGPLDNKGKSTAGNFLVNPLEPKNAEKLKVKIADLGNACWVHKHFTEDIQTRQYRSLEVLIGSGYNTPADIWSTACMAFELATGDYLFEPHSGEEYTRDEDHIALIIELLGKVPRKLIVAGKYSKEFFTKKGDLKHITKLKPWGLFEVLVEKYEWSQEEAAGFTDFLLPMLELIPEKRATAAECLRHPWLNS
# Sequence of SRSF protein kinase 2 (Homo sapiens) (P78362 whole entry, looked up): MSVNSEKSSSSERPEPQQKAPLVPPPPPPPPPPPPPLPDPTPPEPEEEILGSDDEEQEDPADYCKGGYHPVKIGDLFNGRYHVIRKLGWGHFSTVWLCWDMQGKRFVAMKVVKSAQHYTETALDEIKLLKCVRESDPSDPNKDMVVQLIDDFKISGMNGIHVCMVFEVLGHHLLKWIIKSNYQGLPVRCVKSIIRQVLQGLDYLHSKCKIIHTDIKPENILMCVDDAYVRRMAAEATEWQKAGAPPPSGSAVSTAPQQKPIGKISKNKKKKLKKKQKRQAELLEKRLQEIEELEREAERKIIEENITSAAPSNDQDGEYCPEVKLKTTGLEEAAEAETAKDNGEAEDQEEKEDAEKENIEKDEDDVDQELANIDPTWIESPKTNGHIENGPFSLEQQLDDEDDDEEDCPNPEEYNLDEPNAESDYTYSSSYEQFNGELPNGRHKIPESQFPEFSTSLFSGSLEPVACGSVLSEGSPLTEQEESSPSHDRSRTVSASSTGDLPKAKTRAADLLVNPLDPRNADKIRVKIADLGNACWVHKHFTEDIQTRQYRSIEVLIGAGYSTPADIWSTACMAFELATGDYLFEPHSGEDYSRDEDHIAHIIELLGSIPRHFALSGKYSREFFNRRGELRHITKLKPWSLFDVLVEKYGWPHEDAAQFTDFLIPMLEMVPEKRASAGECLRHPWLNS
# Sequence of Serine/threonine-protein kinase SIK1 (Homo sapiens) (P57059 whole entry): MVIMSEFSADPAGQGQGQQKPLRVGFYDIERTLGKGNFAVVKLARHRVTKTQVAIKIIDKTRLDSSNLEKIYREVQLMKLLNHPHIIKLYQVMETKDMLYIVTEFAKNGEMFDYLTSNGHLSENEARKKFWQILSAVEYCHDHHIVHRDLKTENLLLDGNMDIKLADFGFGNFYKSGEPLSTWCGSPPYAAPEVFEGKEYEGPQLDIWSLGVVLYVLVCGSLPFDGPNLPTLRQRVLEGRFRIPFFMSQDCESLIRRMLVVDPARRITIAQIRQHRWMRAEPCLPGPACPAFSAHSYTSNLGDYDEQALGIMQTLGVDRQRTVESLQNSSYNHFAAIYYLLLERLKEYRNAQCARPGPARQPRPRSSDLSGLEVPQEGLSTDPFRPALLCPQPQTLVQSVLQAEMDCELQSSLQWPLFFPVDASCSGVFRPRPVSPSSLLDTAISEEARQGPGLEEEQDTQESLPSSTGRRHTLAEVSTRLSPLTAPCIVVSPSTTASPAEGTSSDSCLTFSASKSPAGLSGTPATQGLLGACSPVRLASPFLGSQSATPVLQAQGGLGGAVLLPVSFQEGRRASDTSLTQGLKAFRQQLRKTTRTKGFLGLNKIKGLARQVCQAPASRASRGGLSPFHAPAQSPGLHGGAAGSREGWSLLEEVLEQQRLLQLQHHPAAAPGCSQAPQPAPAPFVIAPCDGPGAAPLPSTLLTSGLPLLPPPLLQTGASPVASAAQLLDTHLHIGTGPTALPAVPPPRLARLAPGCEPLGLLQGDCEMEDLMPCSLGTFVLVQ
compound,measurement,setting,value
c1cc(-c2cnn3cc(-c4ccc(OCCN5CCCCC5)cc4)cnc23)ccn1,residual activity,[1],81%
same,residual activity,[2],48%
same,residual activity,[3],78%
same,residual activity,[4],43%
same,residual activity,[5],9%
same,residual activity,[6],82%
same,residual activity,[7],85%
same,residual activity,[8],59%
same,residual activity,[9],57%
same,residual activity,[10],13%
COc1ccc(S(=O)(=O)N(CCO)c2ccccc2CN(C)C/C=C/c2ccc(Cl)cc2)cc1,residual activity,[11],98%
O=C(c1cc2cc(O)ccc2[nH]1)c1cc2cc(O)ccc2[nH]1,residual activity,[11],81%
CC(C)n1cnc2c(NCc3ccccc3)nc(NCCCO)nc21,residual activity,[11],89%
O=C1NC(=O)c2cc(Nc3ccc(F)cc3)c(Nc3ccc(F)cc3)cc21,residual activity,[11],96%
COc1ccc2c(c1)/C(=C/c1cnc[nH]1)C(=O)N2,residual activity,[2],32%
same,residual activity,[11],100%
same,residual activity,[3],53%
same,residual activity,[4],145%
same,residual activity,[5],48%
same,residual activity,[12],98%
same,residual activity,[13],53%
same,residual activity,[9],75%
same,residual activity,[10],21%
same,residual activity,[14],41%
same,residual activity,[15],7%
O=C1Nc2ccc3ncsc3c2/C1=C/c1c[nH]cn1,residual activity,[1],12%
same,residual activity,[2],5%
same,residual activity,[11],73%
same,residual activity,[3],21%
same,residual activity,[4],49%
same,residual activity,[5],43%
same,residual activity,[16],102%
same,residual activity,[12],101%
same,residual activity,[17],104%
same,residual activity,[18],62%
same,residual activity,[13],25%
same,residual activity,[6],49%
same,residual activity,[7],17%
same,residual activity,[19],101%
same,residual activity,[8],53%
same,residual activity,[9],16%
same,residual activity,[10],1%
same,residual activity,[14],11%
same,residual activity,[15],0%
Nc1ccc2ncnc(NCCc3ccc(Oc4ccccc4)cc3)c2c1,residual activity,[11],109%
COc1ccc2c(c[n+](C)c3c4cc5c(cc4ccc23)OCO5)c1OC,residual activity,[1],130%
same,residual activity,[2],65%
same,residual activity,[3],79%
same,residual activity,[4],92%
same,residual activity,[12],98%
same,residual activity,[17],96%
same,residual activity,[20],96%
same,residual activity,[18],97%
same,residual activity,[13],92%
same,residual activity,[7],71%
same,residual activity,[19],132%
same,residual activity,[8],82%
same,residual activity,[9],92%
same,residual activity,[10],94%
same,residual activity,[15],87%
